Many of the other results were omitted from the sample, so hits are more common in it than they were.
BJeLR viab HTS: BJeLR cell viability loss, primary screen, luminescence, CellTiterGlo ATP; BJeLR fibroblasts viability, 48 h; HRASV12, hTERT and SV40 LT/ST transformed; viability loss activity score, % (no concentration beside the values); hit rate 0.64% among 30,000; in the data active means viability loss activity score above about 50%;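 further: higher score means fewer live cells and less ATP luminescence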
Shh pathway inh: Hedgehog pathway signaling inhibitors, primary screen, luminescence, Shh-LIGHT2 cells, Gli-luciferase; Shh-LIGHT2 Gli-luciferase reporter, 30 h; inhibition, % (test concentration not listed); hit rate 2.1% among 22,000; AID 2313, 2010;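 active means mean inhibition across valid replicates above about 65%, limit read from the data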;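 further: pathway switched on by Shh-conditioned medium diluted 1 in 25 in low serum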
Numbers stand for hits; n = inactive; x = no result shown.

SMILES	BJeLR viab HTS	Shh pathway inh
CCn1c2c(c3cc(Br)ccc31)CCCC2=O	n	n
CCn1c2c(c3cc(OCc4ccccc4)ccc31)CCCC2=O	n	77
C[C@@H]1CCCCO[C@H](CN(C)Cc2ccc(C(F)(F)F)cc2)[C@@H](C)CN([C@H](C)CO)C(=O)c2cc(NC(=O)C3CCCCC3)ccc2O1	x	66
Cc1noc(C)c1S(=O)(=O)Nc1ccc2c(c1)C(=O)N([C@H](C)CO)C[C@H](C)[C@H](CN(C)C(=O)Nc1ccc(C(F)(F)F)cc1)OCCCC[C@@H](C)O2	x	100
CSC(=O)OCC1=C[C@H](O)[C@@H]2C(C(=O)O)=CO[C@@H](OC3OC(CO)C(O)C(O)C3O)[C@H]12 (stereo not given in full)	n	n
C[C@@H]1O[C@@H](O[C@H]2[C@@H]3C=CO[C@@H](O[C@@H]4O[C@H](CO)[C@@H](O)[C@H](O)[C@H]4O)[C@@H]3[C@@]3(CO)O[C@@H]23)[C@H](O)[C@H](O)[C@H]1OC(=O)/C=C/c1ccccc1	x	n
Cc1cc(C)n2nc(SC(C)C(=O)NC3CCCCCCC3)nc2n1 (stereo not given)	n	x
C[C@@H]1O[C@@H](O[C@H]2[C@@H]3C=CO[C@@H](O[C@@H]4O[C@H](CO)[C@@H](O)[C@H](O)[C@H]4O)[C@@H]3[C@@]3(CO)O[C@@H]23)[C@H](OC(=O)/C=C/c2ccc(O)cc2)[C@H](O)[C@H]1O	x	65
C[C@@H]1CCCCO[C@@H](CN(C)C(=O)Nc2ccc(C(F)(F)F)cc2)[C@@H](C)CN([C@H](C)CO)C(=O)c2cc(NS(=O)(=O)c3ccc(F)cc3)ccc2O1	x	98
